Test results reported in ChEMBL document CHEMBL1961873, “Compounds: GSK PKIS; Assays: Nanosyn kinase panel” (2012).

What follows are compounds tested against Receptor tyrosine-protein kinase erbB-2 (Homo sapiens) (UniProt P04626). Conditions: at 0.1 µM.
Receptor tyrosine-protein kinase erbB-2 (Homo sapiens), sequence (P04626 whole entry): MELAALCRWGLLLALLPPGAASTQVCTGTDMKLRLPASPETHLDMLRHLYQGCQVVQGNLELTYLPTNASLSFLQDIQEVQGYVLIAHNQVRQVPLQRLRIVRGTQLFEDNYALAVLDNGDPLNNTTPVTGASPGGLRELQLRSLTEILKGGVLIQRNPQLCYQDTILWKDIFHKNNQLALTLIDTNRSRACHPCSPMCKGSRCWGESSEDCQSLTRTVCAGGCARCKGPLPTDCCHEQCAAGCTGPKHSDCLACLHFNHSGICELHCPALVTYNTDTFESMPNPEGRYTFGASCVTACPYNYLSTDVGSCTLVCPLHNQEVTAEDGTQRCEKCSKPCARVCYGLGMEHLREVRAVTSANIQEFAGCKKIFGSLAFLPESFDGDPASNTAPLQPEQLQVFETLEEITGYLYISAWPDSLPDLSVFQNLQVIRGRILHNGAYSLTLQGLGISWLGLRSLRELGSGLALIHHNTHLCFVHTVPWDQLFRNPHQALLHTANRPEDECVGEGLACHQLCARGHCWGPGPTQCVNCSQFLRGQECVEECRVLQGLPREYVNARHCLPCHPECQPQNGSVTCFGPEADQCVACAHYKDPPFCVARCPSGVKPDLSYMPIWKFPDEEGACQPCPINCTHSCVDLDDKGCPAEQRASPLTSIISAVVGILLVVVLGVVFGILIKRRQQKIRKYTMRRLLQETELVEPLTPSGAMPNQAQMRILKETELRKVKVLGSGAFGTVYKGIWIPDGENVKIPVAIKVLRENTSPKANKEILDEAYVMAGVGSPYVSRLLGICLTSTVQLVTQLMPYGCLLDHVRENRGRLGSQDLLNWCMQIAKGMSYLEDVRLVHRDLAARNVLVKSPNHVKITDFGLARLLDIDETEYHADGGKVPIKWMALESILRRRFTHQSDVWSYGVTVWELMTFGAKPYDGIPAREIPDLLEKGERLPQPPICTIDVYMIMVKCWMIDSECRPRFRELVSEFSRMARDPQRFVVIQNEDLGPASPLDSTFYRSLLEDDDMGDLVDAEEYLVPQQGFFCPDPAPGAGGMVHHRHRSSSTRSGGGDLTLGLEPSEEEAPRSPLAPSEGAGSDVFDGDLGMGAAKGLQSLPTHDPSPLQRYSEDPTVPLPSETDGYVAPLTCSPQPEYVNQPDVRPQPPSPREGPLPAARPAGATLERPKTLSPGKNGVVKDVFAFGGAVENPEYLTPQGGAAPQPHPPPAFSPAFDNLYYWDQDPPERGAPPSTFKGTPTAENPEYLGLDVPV

Compound	inhibition
CCn1c(-c2nonc2N)nc2ccc(F)cc21	5.65%
[O-][S+]1CCN(Cc2ccc(-c3ccc4ncnc(Nc5ccc(OCc6ccccc6)c(Cl)c5)c4c3)o2)CC1	37.5%
N#Cc1cccc(Nc2nccc(-c3cnn4ncccc34)n2)c1	1.23%
CS(=O)(=O)CCNCc1nc(-c2ccc3ncnc(Nc4ccc(OCc5cccc(C(F)(F)F)c5)cc4)c3c2)cs1	4.71%
COC(=O)c1ccc2c(c1)C(=Cc1cc(Br)c(O)c(Br)c1)C(=O)N2	-0.98%
NS(=O)(=O)c1cccc(-c2cc3ccncc3cc2OCc2ccccc2)c1	1.13%
COc1ccc(-c2nn3ncccc3c2-c2ccnc(Nc3cccc(C(F)(F)F)c3)n2)cc1	3.15%
Cc1cc(O)cc(C)c1/C=C/c1cncc(C(=O)N(C)C)c1	1.35%
COc1cc(/C=N/Nc2ncnc3c2cnn3C(C)C)ccc1O	1.13%
CCOc1nccc2c1nc(-c1nonc1N)n2CC	3.01%
Oc1cccc(-c2nc(-c3ccccc3)[nH]c2-c2ccncc2)c1	4.55%
Nc1nccc(C#Cc2cncnc2Nc2ccc(OCc3cccc(F)c3)c(Cl)c2)n1	-1.45%
Cc1ccc2c(-c3ccnc(Nc4ccc5c(c4)OCCO5)n3)c(-c3ccc(C(F)(F)F)cc3)nn2n1	2.13%
CS(=O)(=O)Nc1cccc(-c2ccc3c(NC(=O)C4CC4)n[nH]c3c2)c1	0.54%
Cc1cc(-c2ccccn2)cc(C)c1/C=C/c1cncc(-c2nn[nH]n2)c1	-0.2%
CN(C)CCCn1c(-c2nonc2N)nc2cnccc21	5.72%
Cc1cc(Cl)cc2c1NC(=O)C2=NNc1ccc(S(N)(=O)=O)cc1	2.46%

Compound	inhibition
CN(c1ccc(NC(=O)Nc2ccc(OC(F)(F)F)cc2)cc1)c1ccnc(Nc2cccc(S(N)(=O)=O)c2)n1	2.39%
COc1cc2ncn(-c3cc(OCc4ccccc4S(C)(=O)=O)c(C#N)s3)c2cc1OC	0.83%
Cc1ccc(O)cc1Nc1ccnc2ccc(S(C)(=O)=O)cc12	4.44%
CN1CCN(C(=O)c2ccc(NC(=O)Nc3ccc(N(C)c4ccnc(Nc5ccc(CS(C)(=O)=O)cc5)n4)cc3)cc2)CC1	0.08%
COC(=O)Nc1nc2cc(Oc3ccc(NC(=O)Nc4cccc(Br)c4)cc3)ccc2[nH]1	3.03%
NS(=O)(=O)c1ccc(N/N=C2\C(=O)Nc3ccc(Cl)cc32)cc1	2.29%
Cc1nc(-c2ccccc2)n2nc(NCCCN3CCOCC3)ncc12	1.95%
COc1cc(Nc2nccc(-c3cnn4ncccc34)n2)cc(OC)c1	2.17%
NS(=O)(=O)c1cccc(Nc2cc(-c3ccc(F)cc3)n[nH]2)c1	1.6%
COc1ccc2ncnc(Nc3ccc(OCc4ccccc4)cc3)c2c1	1.73%
Cc1ccc2c(c1)/C(=N/Nc1ccc(S(N)(=O)=O)cc1)C(=O)N2	0.1%
Cc1ccc(C(=O)NC2CC2)cc1-c1ccc2[nH]ncc2c1	-5.76%
NS(=O)(=O)c1ccc(NC=C2C(=O)Nc3ccc4ncsc4c32)cc1	1.93%
CCS(=O)(=O)c1ccc(OC)c(Nc2ncc(-c3cccc(OC)c3)o2)c1	-0.52%
c1ccc(Cc2nc3ccc(Nc4ncnc5ccccc45)cc3[nH]2)cc1	2.07%
NC(=O)c1cccc(Nc2nccc(Nc3cccc(F)c3)n2)c1	0.04%
CCCN1CCCC(c2ccc(Nc3nc(Nc4cc(F)ccc4C(N)=O)c4cc[nH]c4n3)c(OC)c2)C1 (stereo not drawn)	2.27%

The compounds below were run against Receptor tyrosine-protein kinase erbB-2 (Homo sapiens) (UniProt P04626). Conditions: at 1 µM.

Compound	inhibition
CCn1c(-c2nonc2N)nc2ccc(F)cc21	14%
[O-][S+]1CCN(Cc2ccc(-c3ccc4ncnc(Nc5ccc(OCc6ccccc6)c(Cl)c5)c4c3)o2)CC1	72.6%
N#Cc1cccc(Nc2nccc(-c3cnn4ncccc34)n2)c1	5.3%
CS(=O)(=O)CCNCc1nc(-c2ccc3ncnc(Nc4ccc(OCc5cccc(C(F)(F)F)c5)cc4)c3c2)cs1	4.32%
COC(=O)c1ccc2c(c1)C(=Cc1cc(Br)c(O)c(Br)c1)C(=O)N2	3.44%
NS(=O)(=O)c1cccc(-c2cc3ccncc3cc2OCc2ccccc2)c1	-3.29%
COc1ccc(-c2nn3ncccc3c2-c2ccnc(Nc3cccc(C(F)(F)F)c3)n2)cc1	9.69%
Cc1cc(O)cc(C)c1/C=C/c1cncc(C(=O)N(C)C)c1	-0.95%
COc1cc(/C=N/Nc2ncnc3c2cnn3C(C)C)ccc1O	3.23%
CCOc1nccc2c1nc(-c1nonc1N)n2CC	9.5%
Oc1cccc(-c2nc(-c3ccccc3)[nH]c2-c2ccncc2)c1	3.87%
Nc1nccc(C#Cc2cncnc2Nc2ccc(OCc3cccc(F)c3)c(Cl)c2)n1	-8.09%
Cc1ccc2c(-c3ccnc(Nc4ccc5c(c4)OCCO5)n3)c(-c3ccc(C(F)(F)F)cc3)nn2n1	4.1%
CS(=O)(=O)Nc1cccc(-c2ccc3c(NC(=O)C4CC4)n[nH]c3c2)c1	-4.31%
Cc1cc(-c2ccccn2)cc(C)c1/C=C/c1cncc(-c2nn[nH]n2)c1	8.13%
CN(C)CCCn1c(-c2nonc2N)nc2cnccc21	4.73%
Cc1cc(Cl)cc2c1NC(=O)C2=NNc1ccc(S(N)(=O)=O)cc1	3.15%

Compound	inhibition
CN(c1ccc(NC(=O)Nc2ccc(OC(F)(F)F)cc2)cc1)c1ccnc(Nc2cccc(S(N)(=O)=O)c2)n1	4.23%
COc1cc2ncn(-c3cc(OCc4ccccc4S(C)(=O)=O)c(C#N)s3)c2cc1OC	-1.42%
Cc1ccc(O)cc1Nc1ccnc2ccc(S(C)(=O)=O)cc12	5.88%
CN1CCN(C(=O)c2ccc(NC(=O)Nc3ccc(N(C)c4ccnc(Nc5ccc(CS(C)(=O)=O)cc5)n4)cc3)cc2)CC1	3.94%
COC(=O)Nc1nc2cc(Oc3ccc(NC(=O)Nc4cccc(Br)c4)cc3)ccc2[nH]1	0.8%
NS(=O)(=O)c1ccc(N/N=C2\C(=O)Nc3ccc(Cl)cc32)cc1	4.3%
Cc1nc(-c2ccccc2)n2nc(NCCCN3CCOCC3)ncc12	5.51%
COc1cc(Nc2nccc(-c3cnn4ncccc34)n2)cc(OC)c1	-0.98%
NS(=O)(=O)c1cccc(Nc2cc(-c3ccc(F)cc3)n[nH]2)c1	6.2%
COc1ccc2ncnc(Nc3ccc(OCc4ccccc4)cc3)c2c1	30.9%
Cc1ccc2c(c1)/C(=N/Nc1ccc(S(N)(=O)=O)cc1)C(=O)N2	-4.77%
Cc1ccc(C(=O)NC2CC2)cc1-c1ccc2[nH]ncc2c1	-4.83%
NS(=O)(=O)c1ccc(NC=C2C(=O)Nc3ccc4ncsc4c32)cc1	-0.87%
CCS(=O)(=O)c1ccc(OC)c(Nc2ncc(-c3cccc(OC)c3)o2)c1	0.18%
c1ccc(Cc2nc3ccc(Nc4ncnc5ccccc45)cc3[nH]2)cc1	51.6%
NC(=O)c1cccc(Nc2nccc(Nc3cccc(F)c3)n2)c1	3.14%
CCCN1CCCC(c2ccc(Nc3nc(Nc4cc(F)ccc4C(N)=O)c4cc[nH]c4n3)c(OC)c2)C1 (stereo not drawn)	3.37%
